Source: PubChem BioAssay
Most compounds without a hit are left out; they make up all but 1% or so of the library.
Yeast superoxide = lowers age-related superoxide in aged yeast cells; S. cerevisiae aged cells, superoxide DHE fluorescence; active compounds read low; superoxide response (% of plate mean), % at 10 µM; actives 0.18% (n = 330,000);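 active = superoxide response under a set limit, about three screen SD below normal, cut at about 65% in these data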;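 note: yeast aged for seven days with compound at 30 °C before DHE staining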
V-ATPase pH = regulators of yeast V-ATPase proton transport; response, % at 10 µM; actives 0.37% (n = 350,000); S. cerevisiae, pHLuorin cytosolic pH fluorescence; in the data active = response mostly above about 7.3%, no sharp cut-off; inactive = mostly below about 5.4%; note: actives read high
CTSL1 counter = counter-screen for PFM18AAP inhibitors: inhibitors of F. hepatica cathepsin L1 | recombinant F. hepatica cathepsin L1, Z-Leu-Arg-MCA fluorescence | inhibition, % at 5.96 µM | actives 0.49% (n = 300,000);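 active = inhibition above the mean of all tested compounds plus 3 SD, set per screening campaign, cut at about 17% in these data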
hiPSC survival = increases survival of single human iPS cells | hiPSC single-cell survival, ATPlite luminescence; 100% = ROCK inhibitor wells, 0% = DMSO | survival enhancement, % at 20 µM | actives 0.044% (n = 360,000); in the data active = survival enhancement above about 18%;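 note: cells exposed to compounds for 16 hours before the ATP read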
A number is an active result; i = inactive; nt = not tested or not shown; ! = a repeat was not active.

SMILES	Yeast superoxide	V-ATPase pH	CTSL1 counter	hiPSC survival
CC1CNCCN1S(=O)(=O)c1cccc2cnccc12 (stereo not given)	i	i	i	20.0!
O=C(NCCOc1ccccc1)c1ccccc1Cl	i	i	i	i
CCOC(=O)c1ccc(N=Cc2nc(-c3ccccc3)oc2OC(C)=O)cc1	i	i	30.9	i
COc1ccc(-n2c(SCc3ccc([N+](=O)[O-])cc3)nnc2-c2ccc(C)cc2)cc1	i	i	i	i
CCOC(=O)C1=C(COC(=O)CCNS(=O)(=O)c2ccc(NC(C)=O)cc2)NC(=O)NC1C (stereo not given)	i	i	i	i
Cc1ccc(C2=NN(C(=O)CCl)C(c3cccs3)C2)o1 (stereo not given)	i	i	17.5	i
NC(=O)CC(NC(=O)Cc1cccc2ccccc12)c1ccc(NCCc2ccccc2F)c([N+](=O)[O-])c1 (stereo not given)	i	i	i	i
Cc1ccc(S(=O)(=O)Nc2cc3c4c(c2)CCC(=O)N4CCC3)cc1	i	i	i	i
CCOC(=O)Cn1c(O)c(N=NC(=O)OC)c2ccccc21	i	i	i	i
COc1cc(CC(CC(=O)O)CC(C)OCc2ccccc2)cc(OC)c1 (stereo not given)	i	i	i	20.2
CCCc1n[nH]c2c1C(=O)CC(C)(C)C2	i	i	i	i
O=C(CCSCc1cccc(Cl)c1)NCCc1ccc(Cl)cc1	i	58	i	i
CCC(=O)Nc1ccc(N2CCCCC2)cc1	i	i	i	i
Cc1cc(C)c(NC(=O)COC(=O)c2ccc([N+](=O)[O-])s2)c(C)c1	i	i	i	i
Cc1ccc2c(c1)CCCO[C@]21O[C@H](CCO)C[C@H](O)[C@H]1O	nt	nt	nt	i
CSc1nc(N(C)CCO)c2sc3nc(-c4ccco4)c4c(c3c2n1)CCC4	i	i	22.4	i
Cc1ccc(N2C(=O)C3C4CCC(O4)C3C2=O)c(OC(F)F)c1 (stereo not given)	i	i	nt	i
O=C(N/N=C/c1ccccc1)c1ccco1	i	i	i	i
COc1ccc(S(=O)(=O)N2CCOCC2)cc1C(=O)N(C)CCOc1ccc(Cl)cc1	i	i	nt	i
NS(=O)(=O)c1ccc(Oc2ccc(S(N)(=O)=O)cc2)cc1	i	i	16.9	i
COc1ccc(N=Cc2nc(-c3ccccc3)oc2OC(=O)c2ccccc2)cc1	i	i	22.0	i
O=S(=O)(NCC(O)c1ccccc1)c1cc(Cl)sc1Cl (stereo not given)	i	i	i	i
CC1CCC2(CC1)NC(=O)N(NC(=O)CCl)C2=O (stereo not given)	i	i	16.8	i
O=C(CCSCc1ccc(Cl)cc1)NCCc1ccccc1	i	i	i	i
O=C(NNC(=O)c1csc(-c2cnccc2C(F)(F)F)n1)c1ccc(C(F)(F)F)cc1	i	i	22.7	i
SMILES	Yeast superoxide	V-ATPase pH	CTSL1 counter	hiPSC survival
COc1cc(CN(CC2CCCO2)C(=O)c2cccs2)cc(OC)c1OC (stereo not given)	i	i	17.7	i
CCCCC/C(=N\NC(=O)Nc1ccccc1)c1ccccc1	i	i	25.4	i
CCOC(=O)N1CCC(N2Cc3cccc(C(=O)NCc4ccccn4)c3C2=O)CC1	i	i	26.5	i
COc1ccc(C(=O)NNC(=O)CNC(=O)C2CCCCC2)cc1	i	i	i	i
O=S(=O)(c1ccc(Cl)cc1)c1ccccn1	i	i	i	i
Cc1ccc(C)c(S(=O)(=O)N2C(=S)NC(=O)C2C(C)C)c1 (stereo not given)	i	i	17	i
CCn1c(C)c(C(=O)c2ccccc2)c(C#N)c1C(=O)O	i	i	18.1	i
O=C(NCCNC(=O)c1cccs1)c1ccco1	i	i	18.6	i
CCCCCc1cc(=O)oc2c(C(CCN3CCN(c4ccccc4)CC3)c3ccc4c(c3)OCO4)c(OC)cc(OC)c12 (stereo not given)	i	i	33.3	i
CC(C)CNC(=O)C1CCN(c2ccc(S(=O)(=O)N3CCOCC3)cc2)CC1	i	i	i	i
COc1ccc(CN2CC(C(=O)NCCc3ccccc3)CC2=O)cc1 (stereo not given)	i	i	17.1	i
CN(Cc1ccccc1)C(=O)CN1CCN(S(=O)(=O)c2ccccc2F)CC1	nt	i	nt	26.4
CC1CCN(C(=O)C(Cc2ccccc2)NS(=O)(=O)c2ccc3c(c2)oc(=O)n3C)CC1 (stereo not given)	i	i	i	i
CCc1c(C)nc2c(-c3ccccc3OC)c(C)[nH]n2c1=O	i	i	i	i
CN(C)c1ccc(N=Cc2nc(-c3ccccc3)oc2OC(=O)c2cccc(Br)c2)cc1	i	i	23.8	i
Cn1ccsc1=NC(=O)c1ccccc1F	i	i	i	i
O=C(COC(=O)c1cccc(-n2cnnn2)c1)c1ccc(Br)cc1	i	i	i	i
Cn1nc(C(=O)Nc2ccc(S(=O)(=O)Nc3ncccn3)cc2)ccc1=O	i	i	i	i
COc1cccc(CCC(=O)O)c1OC	i	i	18.6	i
Cc1cc(C)c(NC(=O)CNC(=O)c2ccc3c(=O)n4c(nc3c2)CCC4)c(C)c1	i	i	nt	i
O=C(c1cncc(Br)c1)N1CCN(c2ccc(N3CCOCC3)nn2)CC1	i	i	i	i
O=C1/C(=N\S(=O)(=O)c2cccs2)C([n+]2ccccc2)=C([O-])c2ccccc21	i	i	26	i
O=c1c2sc(-c3ccccc3)cc2nc2n1CCCCC2	i	i	i	i
Cc1cc2nc3c(=O)n(CCc4ccccc4)c(=O)[nH]c3nc2cc1N	i	i	i	i
NC(=S)N/N=C\c1ccc(-c2cccc(Cl)c2Cl)o1	i	i	19.5	i
SMILES	Yeast superoxide	V-ATPase pH	CTSL1 counter	hiPSC survival
COc1cc(C(C)=O)ccc1OCC(=O)Nc1ccc(Cl)c(S(=O)(=O)N2CCOCC2)c1	i	i	nt	i
Cc1c(N=Cc2c(O)n(C)c(=O)c3ccccc23)c(=O)n(-c2ccccc2)n1C	i	i	i	i
NC(=O)c1ccc(N=Cc2c(O)ccc3ccccc23)cc1	i	i	i	i
O=C(O)C1CC=CCC1C(=O)N1CCCC1 (stereo not given)	i	i	18.0	i
O=[N+]([O-])c1nn(-c2ccc(Cl)cc2)n(O)c1=NCc1ccncc1	i	i	17.8	i
Cc1cccc(C)c1NC(=O)C1CCCN1S(=O)(=O)c1ccc(-c2ccc(=O)[nH]n2)s1 (stereo not given)	i	i	28	i
O=C1NCCN1c1ccccc1	nt	i	nt	28.6
OC(CN1c2ccccc2Sc2ccccc21)Cn1nnc2ccccc21 (stereo not given)	i	i	17	i
CCc1ccccc1NC(=O)CSc1nnc([C@@H](N)Cc2ccccc2)o1	i	i	68	i
CC(=O)c1cccc(N2Cc3ccccc3C2=NC(=O)CCl)c1	i	i	77	i
Cc1nn(C)c(C(=O)N/N=C/c2ccncc2)c1Cl	i	i	i	i
OC(CN1CCN(c2ccccn2)CC1)Cn1c2ccc(Cl)cc2c2cc(Cl)ccc21 (stereo not given)	i	i	i	i
Cc1ccc(-n2c(Cc3cccn3C)nnc2SCC(=O)N2CCN(c3ccccc3)CC2)cc1	i	20	i	i
O=[N+]([O-])c1ccc(-n2nnnc2-c2ccccc2)c([N+](=O)[O-])c1	i	i	20.4	i
COc1cccc(CC(=O)OCC(=O)NC(C)c2ccc(F)cc2)c1 (stereo not given)	i	i	nt	i
